Assay results: PubChem BioAssay (NCATS)
Where “and” joins values, the source holds several entries; their conditions need not be identical. Identical values can stand only once. Records with an inconclusive call do not appear. Calls of active or inactive are those of the source. Unless noted, no rule for the calls is given here.

Legend:
[1] = target: Glucocorticoid receptor (Homo sapiens) (UniProt P04150); assay: qHTS assay for small molecule agonists of glucocorticoid receptor signaling (AID 588532; active = well fitted curve in the direction sought with a large enough effect in the signal ratio, with a control signal flat; the % refers to the signal ratio;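 also: 100% = dexamethasone at 0.1 µM and 0% = DMSO only wells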); conditions: HeLa MMTV-bla, beta-lactamase ratio, agonist, 18 h; activation: stronger effect = higher value, percent of dexamethasone control, DMSO zero
Chain of Glucocorticoid receptor (Homo sapiens) (P04150 whole entry, looked up): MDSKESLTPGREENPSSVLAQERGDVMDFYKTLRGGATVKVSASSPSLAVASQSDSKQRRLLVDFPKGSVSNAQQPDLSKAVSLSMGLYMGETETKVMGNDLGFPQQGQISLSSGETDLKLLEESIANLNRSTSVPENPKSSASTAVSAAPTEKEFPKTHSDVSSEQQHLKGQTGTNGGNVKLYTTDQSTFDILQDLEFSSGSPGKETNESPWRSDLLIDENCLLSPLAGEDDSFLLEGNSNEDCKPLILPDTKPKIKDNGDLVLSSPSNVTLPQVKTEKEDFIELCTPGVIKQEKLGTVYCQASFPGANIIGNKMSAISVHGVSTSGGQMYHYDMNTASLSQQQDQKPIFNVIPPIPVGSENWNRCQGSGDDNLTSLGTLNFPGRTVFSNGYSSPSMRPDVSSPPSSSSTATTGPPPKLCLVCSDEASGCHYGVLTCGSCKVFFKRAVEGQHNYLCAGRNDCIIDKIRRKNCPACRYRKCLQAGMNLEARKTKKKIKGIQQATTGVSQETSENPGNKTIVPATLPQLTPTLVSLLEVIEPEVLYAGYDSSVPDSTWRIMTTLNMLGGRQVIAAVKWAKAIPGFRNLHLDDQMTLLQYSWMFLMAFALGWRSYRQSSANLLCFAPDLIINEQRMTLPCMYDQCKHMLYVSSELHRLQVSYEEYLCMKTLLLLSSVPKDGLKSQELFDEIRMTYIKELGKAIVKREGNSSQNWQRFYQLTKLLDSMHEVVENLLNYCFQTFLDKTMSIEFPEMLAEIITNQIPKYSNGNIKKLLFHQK
Procedure, shortened: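 Agonist-mode qHTS: GRE-driven beta-lactamase in HeLa cells exposed 18 h to titrated compounds (up to 92 uM), then CCF4 ratio read after 2 h at RT; Hill-fitted EC50, efficacy relative to 0.1 uM dexamethasone.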

[2] = target: Peroxisome proliferator-activated receptor delta (Homo sapiens) (UniProt Q03181); assay: qHTS assay for small molecule antagonists of peroxisome proliferator-activated receptor delta signaling (AID 588535; active = well fitted inhibition curve with a large enough effect in the signal ratio, with a control signal flat, not every such curve was filed as active; the % refers to the signal ratio)
Chain of Peroxisome proliferator-activated receptor delta (Homo sapiens) (Q03181 whole entry, looked up): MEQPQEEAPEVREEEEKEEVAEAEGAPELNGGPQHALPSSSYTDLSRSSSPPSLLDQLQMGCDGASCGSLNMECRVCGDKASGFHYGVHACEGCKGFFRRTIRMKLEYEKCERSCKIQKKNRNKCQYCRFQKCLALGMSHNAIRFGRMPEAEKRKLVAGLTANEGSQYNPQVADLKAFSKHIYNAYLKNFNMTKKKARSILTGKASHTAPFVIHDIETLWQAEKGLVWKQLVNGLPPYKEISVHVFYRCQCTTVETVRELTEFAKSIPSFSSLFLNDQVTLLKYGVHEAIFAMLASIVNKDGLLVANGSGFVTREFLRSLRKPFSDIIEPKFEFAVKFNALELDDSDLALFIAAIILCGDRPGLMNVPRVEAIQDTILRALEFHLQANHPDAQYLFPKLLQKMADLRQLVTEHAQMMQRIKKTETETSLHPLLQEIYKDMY
Procedure, shortened: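 HEK293T PPAR-delta-UAS-bla cells, 4000/well, 2% charcoal/dextran FBS; 5 h 37 C; cpd titration; 18 h 37 C; CCF4 2 h RT; FI 460/530 nm; Hill fit → IC50, efficacy.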

[3] = target: Thyroid hormone receptor beta (Homo sapiens) (UniProt P10828); assay: qHTS assay for small molecule antagonists of thyroid hormone receptor beta signaling (AID 588547; active = well fitted inhibition curve with a large enough effect in the signal ratio, with a control signal flat, not every such curve was filed as active; the % refers to the signal ratio;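 also: cells stimulated with 0.4 nM T3 agonist during compound exposure; series mostly up to about 77 µM; % is scaled to controls: 0 for no effect and ±100 for the full control effect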); conditions: TR-UAS-bla HEK293, beta-lactamase ratio, antagonist mode, 18 h
Chain of Thyroid hormone receptor beta (Homo sapiens) (P10828 whole entry, looked up): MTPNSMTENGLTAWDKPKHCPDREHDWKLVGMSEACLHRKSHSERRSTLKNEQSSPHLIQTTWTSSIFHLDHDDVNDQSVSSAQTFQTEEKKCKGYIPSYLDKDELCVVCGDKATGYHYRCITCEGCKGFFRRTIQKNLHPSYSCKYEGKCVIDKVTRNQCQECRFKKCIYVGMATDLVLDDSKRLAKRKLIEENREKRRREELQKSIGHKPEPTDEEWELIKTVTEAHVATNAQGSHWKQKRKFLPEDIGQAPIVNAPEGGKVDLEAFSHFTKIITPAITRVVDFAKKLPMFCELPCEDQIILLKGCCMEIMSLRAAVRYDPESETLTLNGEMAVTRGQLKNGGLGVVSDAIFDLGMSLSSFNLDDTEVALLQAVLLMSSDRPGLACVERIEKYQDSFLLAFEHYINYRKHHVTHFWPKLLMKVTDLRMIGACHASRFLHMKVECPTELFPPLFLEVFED
Procedure, shortened: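 Inhibition of T3-driven (0.4nM final) beta-lactamase reporter activity was measured over 0.59 nM to 92 uM compound after 18 h at 37 C. The cells were GripTite HEK293 TR-UAS-bla in charcoal/dextran-stripped serum, with CCF4 ratio read-out and IC50 from Hill fits.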

[4] = qHTS assay for small molecule activators of the nuclear factor-kappa B (NF-kB) signaling pathway (AID 651749; active = well fitted activation curve with a large enough effect in the signal ratio; the % refers to the signal ratio; also: series mostly up to about 77 µM; % of control where 0% means no effect); conditions: NF-kB-bla ME-180 cells, beta-lactamase FRET ratio, 16 h; activation: stronger effect = higher value
Procedure, shortened: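 Readout: beta-lactamase reporter driven by an NF-kB response element, detected fluorescently as loss of FRET. Cells were the ME-180 line, treated 16 hr at 37C with pin-transferred compound.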

[5] = target: Glucocorticoid receptor (Homo sapiens) (UniProt P04150); assay: qHTS assay for small molecule antagonists of glucocorticoid receptor signaling (AID 588533; active = well fitted inhibition curve with a large enough effect in the signal ratio, with a control signal flat, not every such curve was filed as active; the % refers to the signal ratio;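 also: cells stimulated with 2 nM dexamethasone as agonist; % is scaled to controls: 0 for no effect and ±100 for the full control effect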)
Procedure, shortened: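 Antagonist-mode qHTS: compound titrations added to GRE-bla HeLa cells, then dexamethasone 2 nM final; 18 h, 37 C. CCF4 FRET fluorescence normalized to dexamethasone and DMSO; IC50 from Hill fit.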

[6] = qHTS assay for small molecule agonists of the antioxidant response element (ARE) signaling pathway (AID 651741; active = well fitted activation curve with a large enough effect in the signal ratio; the % refers to the signal ratio; also: potency is read from the fitted curve at half-maximal effect; as to activation: % of control where 0% means no effect)
Procedure, shortened: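 Quantitative HTS in HepG2 cells stably expressing an ARE-beta-lactamase reporter; 16 h compound exposure at 37 C, followed by 2 h room-temperature incubation with LiveBLAzer B/G FRET substrate and fluorescence measurement.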

[7] = qHTS assay for small molecule activators of the human pregnane X receptor (PXR) signaling pathway (AID 720659); also: 0% is about no effect
[8] = target: Estrogen receptor (Homo sapiens) (UniProt P03372); assay: qHTS assay for small molecule agonists of estrogen receptor alpha signaling (AID 588514; calls by dose curve;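 also: 0% = vehicle only and 100% = reference agonist; nearly all actives have a fitted effect of over 70% in size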)
Chain of Estrogen receptor (Homo sapiens) (P03372 whole entry, looked up): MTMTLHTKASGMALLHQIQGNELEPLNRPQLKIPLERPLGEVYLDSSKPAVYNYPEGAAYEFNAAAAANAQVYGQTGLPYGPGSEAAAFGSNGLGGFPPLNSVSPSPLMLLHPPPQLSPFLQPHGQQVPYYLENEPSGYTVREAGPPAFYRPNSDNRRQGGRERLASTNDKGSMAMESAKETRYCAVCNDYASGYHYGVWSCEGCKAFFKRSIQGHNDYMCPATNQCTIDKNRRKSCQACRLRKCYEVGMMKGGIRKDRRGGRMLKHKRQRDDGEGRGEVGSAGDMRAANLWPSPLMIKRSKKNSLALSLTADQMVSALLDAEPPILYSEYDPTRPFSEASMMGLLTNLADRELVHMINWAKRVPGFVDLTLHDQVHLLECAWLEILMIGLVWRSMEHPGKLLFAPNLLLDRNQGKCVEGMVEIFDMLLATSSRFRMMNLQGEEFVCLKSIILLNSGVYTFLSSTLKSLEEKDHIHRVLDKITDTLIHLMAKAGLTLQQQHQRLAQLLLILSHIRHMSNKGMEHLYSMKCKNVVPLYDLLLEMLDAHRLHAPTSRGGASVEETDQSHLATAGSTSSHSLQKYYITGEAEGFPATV
Procedure, shortened: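 ER-alpha-UAS-bla GripTite HEK293 cells, 5000/well in 2% charcoal/dextran-stripped FBS medium, treated with compound titrations 18 h at 37 C. CCF4 beta-lactamase read by fluorescence after 2 h RT; normalised to 20 nM 17-beta-estradiol (100%) and DMSO (0%), Hill fit for EC50 and efficacy.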

[9] = target: Androgen receptor (Homo sapiens) (UniProt P10275); assay: qHTS assay for small molecule agonists of androgen receptor signaling (AID 588515; active = well fitted curve in the direction sought with a large enough effect in the signal ratio, with a control signal flat; the % refers to the signal ratio; also: % is scaled to controls: 0 for no effect and ±100 for the full control effect); conditions: AR-UAS-bla HEK293, beta-lactamase ratio, agonist 16 h; stronger effect = higher value
Chain of Androgen receptor (Homo sapiens) (P10275 whole entry, looked up): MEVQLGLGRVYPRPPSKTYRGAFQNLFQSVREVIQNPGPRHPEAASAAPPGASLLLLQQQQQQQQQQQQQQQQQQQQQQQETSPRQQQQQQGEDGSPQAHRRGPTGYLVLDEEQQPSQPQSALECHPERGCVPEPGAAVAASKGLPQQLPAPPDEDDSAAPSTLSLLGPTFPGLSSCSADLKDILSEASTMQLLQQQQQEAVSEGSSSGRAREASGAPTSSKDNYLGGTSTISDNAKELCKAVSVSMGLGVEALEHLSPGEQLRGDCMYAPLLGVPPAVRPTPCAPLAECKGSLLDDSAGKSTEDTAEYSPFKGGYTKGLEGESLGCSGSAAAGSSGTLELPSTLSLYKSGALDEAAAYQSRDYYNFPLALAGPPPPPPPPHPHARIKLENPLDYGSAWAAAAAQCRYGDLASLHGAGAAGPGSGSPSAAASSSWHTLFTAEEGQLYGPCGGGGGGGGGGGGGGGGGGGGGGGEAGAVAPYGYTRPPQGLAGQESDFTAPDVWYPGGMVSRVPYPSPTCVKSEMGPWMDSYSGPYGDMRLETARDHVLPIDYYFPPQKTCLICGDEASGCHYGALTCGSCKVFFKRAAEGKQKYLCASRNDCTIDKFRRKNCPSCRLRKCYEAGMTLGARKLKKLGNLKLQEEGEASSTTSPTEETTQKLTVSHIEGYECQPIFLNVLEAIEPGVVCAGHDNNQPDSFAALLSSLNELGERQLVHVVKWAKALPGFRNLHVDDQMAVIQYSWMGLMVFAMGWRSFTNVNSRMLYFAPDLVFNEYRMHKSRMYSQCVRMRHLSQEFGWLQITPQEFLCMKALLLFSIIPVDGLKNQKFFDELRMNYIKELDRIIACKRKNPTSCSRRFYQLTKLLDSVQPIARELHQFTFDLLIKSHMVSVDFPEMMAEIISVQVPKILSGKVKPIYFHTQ
Procedure, shortened: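 EC50 and efficacy came from Hill fits of titrations (up to 92 uM) normalized to 30 nM R1881 as 100% and DMSO as 0%. Compound exposure was 16 h at 37 C on AR-UAS-bla HEK293 cells, with a 405/460/530 nm CCF4 fluorescence read.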

[10] = target: Androgen receptor (Homo sapiens) (UniProt P10275); assay: qHTS assay for small molecule antagonists of androgen receptor signaling (AID 588516; active = well fitted curve in the direction sought with a large enough effect in the signal ratio, with a control signal flat, not every such curve was filed as active; the % refers to the signal ratio; also: % is scaled to controls: 0 for no effect and ±100 for the full control effect)
Procedure, shortened: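 AR-UAS-bla-GripTite HEK 293 cells (2000/well, 5 h at 37 C) received compound titrations, then R1881 at 10 nM final; after 16 h at 37 C, CCF4 dye 2 h RT, beta-lactamase fluorescence read; IC50 from Hill fits.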

[11] = target: Bile acid receptor (Homo sapiens) (UniProt Q96RI1); assay: qHTS assay for small molecule antagonists of farnesoid X receptor signaling (AID 588526; calls by dose curve; also: % is scaled to controls: 0 for no effect and ±100 for the full control effect)
Chain of Bile acid receptor (Homo sapiens) (Q96RI1 whole entry, looked up): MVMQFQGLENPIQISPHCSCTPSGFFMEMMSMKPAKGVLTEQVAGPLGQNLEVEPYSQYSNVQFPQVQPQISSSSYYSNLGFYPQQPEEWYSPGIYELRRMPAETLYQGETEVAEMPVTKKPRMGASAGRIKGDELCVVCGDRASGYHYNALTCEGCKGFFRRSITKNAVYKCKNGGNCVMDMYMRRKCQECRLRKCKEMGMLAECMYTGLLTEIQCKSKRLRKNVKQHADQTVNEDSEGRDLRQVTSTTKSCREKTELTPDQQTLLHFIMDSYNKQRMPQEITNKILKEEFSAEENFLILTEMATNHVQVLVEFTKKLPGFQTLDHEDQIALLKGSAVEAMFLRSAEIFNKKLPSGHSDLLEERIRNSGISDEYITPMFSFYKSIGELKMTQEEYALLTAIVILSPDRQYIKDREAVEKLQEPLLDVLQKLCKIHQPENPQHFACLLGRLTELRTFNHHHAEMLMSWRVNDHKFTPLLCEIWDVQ
Procedure, shortened: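 Beta-lactamase reporter antagonist mode: HEK293T FXR-UAS-bla cells, titrated compound, CDCA stimulation, 16 h 37 C, CCF4 dye 2 h RT. Data normalized to CDCA 50 uM and DMSO; Hill-fit IC50.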

[12] = target: Bile acid receptor (Homo sapiens) (UniProt Q96RI1); assay: qHTS assay for small molecule agonists of farnesoid X receptor signaling (AID 588527; calls by dose curve;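 also: series mostly up to about 77 µM; 0% = vehicle basal and 100% = reference agonist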); conditions: HEK293T FXR-UAS-bla, beta-lactamase ratio, 16 h; activation: stronger effect = higher value
Procedure, shortened: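 Quantitative HTS used FXR-UAS-bla HEK293T cells with 16 h compound incubation at 37 C. EC50 values came from concentration-response curves normalized to chenodeoxycholic acid.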

COP(=S)(OC)Oc1c(Cl)cc(C)cc1Cl
inactive: activation [1] 2.7% | Potency [2] | activity change % (negative = inhibition) [3] 7.32% | activation [4] -0.0055%

O=Cc1cccc(Oc2ccccc2)c1
inactive: Potency [5] | Potency [2] | Potency [6] | activation [4] -0.909% | outcome [7]

CCSCCSP(=O)(OC)OC
inactive: Potency [8] | activation [9] -9.34% | Potency [10] | Potency [11] | activation [1] 8.21% | Potency [5] | Potency [2] | activity change % (negative = inhibition) [3] 4.21% | activation [4] -0.99% | outcome [7]
active: Potency [6] 54.5 µM

CC(C)(C#N)N=NC(C)(C)C#N
inactive: activation [1] 6.88% | Potency [5] | Potency [2] | Potency [6] | outcome [7]

CCCN(CCC)c1c([N+](=O)[O-])cc(C(F)(F)F)c(N)c1[N+](=O)[O-]
inactive: activation [12] 9.33%

CCOc1nc(C(Cl)(Cl)Cl)ns1
inactive: Potency [2] | activity change % (negative = inhibition) [3] 11.9% | activation [4] 0.185%

CC(C)(C)C(=O)[C@@H](Oc1ccc(Cl)cc1)n1cncn1
inactive: activation [1] 6.65% | Potency [5] | Potency [2] | activity change % (negative = inhibition) [3] -10.6% | activation [4] -1.55%

CCOP(=O)(OCC)OC(Cl)C(Cl)(Cl)Cl (stereo not given)
inactive: Potency [8] | activation [9] -3.01% | Potency [11] | activation [12] 4.93% | activation [1] -1.92% | Potency [5] | Potency [2] | activity change % (negative = inhibition) [3] -2.35% | activation [4] 1.4% | outcome [7]

CCOP(=O)(OCC)SCCSCC
inactive: outcome [7]

COC(=O)c1sccc1S(=O)(=O)NC(=O)Nc1nc(C)nc(OC)n1
inactive: activation [1] -2.71% | Potency [2] | Potency [6] | activation [4] -1.57% | outcome [7]

CNC(=S)S
inactive: activation [1] -6.24% | Potency [5] | Potency [2] | activation [4] -2.14% | outcome [7]

C=C1CC[C@H](O)C/C1=C/C=C1\CCC[C@]2(C)[C@@H]([C@H](C)CCCC(C)C)CC[C@@H]12
active: Potency [6] 23.7 µM

CCOP(=S)(OCC)Oc1ccc(S(C)=O)cc1 (stereo not given)
inactive: Potency [2] | activity change % (negative = inhibition) [3] -4.14% | Potency [6]

[Ga]#[As]
inactive: Potency [8] | activation [9] 2.63% | Potency [10] | activation [1] 4.24% | Potency [5] | Potency [2] | activation [4] -0.5% | outcome [7]

O=P(O)(O)CN(CP(=O)(O)O)CP(=O)(O)O
inactive: activation [1] 4.25% | Potency [5] | Potency [2] | activity change % (negative = inhibition) [3] -9.36% | activation [4] 0.3% | outcome [7]

CC(=O)[C@H]1[C@H](C#N)C[C@H]2[C@@H]3CC=C4C[C@@H](O)CC[C@]4(C)[C@H]3CC[C@@]21C
inactive: activation [12] -2.16% and -0.929% | activity change % (negative = inhibition) [3] 6.3%
